Test results from PubChem BioAssay AID652017 (The Scripps Research Institute Molecular Screening Center, 2013).
The whole screen tested about 370,000 compounds, of which about 3,800 (1%) were called active. Cut-off read from the data, not from the text of the source: active = activation above about 7.8%; inactive = the rest. The full list was thinned out, with actives kept by preference.

Assay: SMARCA2 (BRM) function activators, primary screen, cell-based, luminescence, high throughput (AID 652017);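 note: 0% = vehicle wells and 100% = reference activator wells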
Conditions: MG213 cells, MMTV-luciferase reporter, dexamethasone, overnight; at 9.1 µM; stronger effect = higher value

Row | Compound | activation
1 | COc1ccc(OC)c2c(N)c(C#N)c(C(F)(F)C(F)(F)F)nc12 | 1.9% (inactive)
2 | Cc1c(C(C)c2ccccc2O)[nH]c2ccccc12 (stereo not given) | -2.39% (inactive)
3 | COc1cc(/C=N/NC(=O)c2ccccc2)ccc1OS(=O)(=O)c1ccccc1 | 11.6% (active)
4 | CCOC(=O)[C@]12CCCC3=C1N(CCC3)C(=O)[C@@H](CC(=O)N1CCSCC1)C2 | -1.03% (inactive)
5 | CN(C)[C@H]1CCN(c2cccc3c2S(=O)(=O)N2CC[C@H](C2)O3)C1 | 0.57% (inactive)
6 | CN(C(=O)CC1C(=O)NCCN1Cc1ccc2ccccc2c1)C1CCOCC1 (stereo not given) | -1.84% (inactive)
7 | Cn1nnnc1NCc1ccc(Cl)c(Cl)c1 | -0.94% (inactive)
8 | O=C(C1CCC1)N1CCN(S(=O)(=O)c2ccc([N+](=O)[O-])cc2)CC1 | 9.83% (active)
9 | CN(CC(=O)Nc1cccc(F)c1)C(=O)C1CSC2(C)CCC(=O)N12 (stereo not given) | -0.29% (inactive)
10 | COc1ccc(C(=O)NC2=NCCS2)c(OC)c1 | 8.02% (active)
11 | Nn1c(SCC(=O)Nc2ccc(S(N)(=O)=O)cc2)nnc1-c1n[nH]c2c1CCC2 | 0.23% (inactive)
12 | COc1ncnc2c1ncn2CCCNCCN1CCOCC1 | -1.94% (inactive)
13 | CCOc1ccccc1NC(=O)C12CC3CC(C1)CC(c1ccc(C)cc1)(C3)C2 | -1.92% (inactive)
14 | Cc1c(CCO)c(=O)n(-c2ccccc2)n1S(=O)(=O)c1ccc(F)cc1 | -2.63% (inactive)
15 | Fc1ccc(CNc2nc3ccccc3n3nnnc23)cc1 | 10.3% (active)
16 | Clc1ccc(-n2c(COc3ccccc3)nnc2SCc2nc3ccccc3[nH]2)cc1 | -4.61% (inactive)
17 | CCOc1cc(NC(=S)NCCCOC)c(OCC)cc1NC(=O)c1ccco1 | 9.88% (active)
18 | C[C@@H](NC(=O)c1ccccc1OCC(=O)Nc1ccc(I)cc1)C(=O)N(C)Cc1ccccc1 | -3.4% (inactive)
19 | COc1ccccc1C(=O)CSc1nnc(-c2ccccn2)n1-c1ccccc1 | 5.55% (inactive)
20 | O=C(NCc1cccs1)C1CCN(S(=O)(=O)c2ccccc2[N+](=O)[O-])CC1 | -3.33% (inactive)
21 | Nn1c(SCC(=O)N2c3ccccc3Sc3ccccc32)nnc1-c1n[nH]c2c1CCC2 | -2.45% (inactive)
22 | OC(CCl)CCl | -4.79% (inactive)
23 | FC(F)(F)c1cccc(Cn2ccc3ccc(-c4ccc5ccn(Cc6ccccc6)c5c4)cc32)c1 | -1.65% (inactive)
24 | CN(C)c1nc(NN)nc(Nc2ccc(F)cc2)n1 | -0.18% (inactive)
25 | COc1ccc(-n2c(COc3ccccc3)nnc2SCC(=O)Nc2ccc3c(c2)OCO3)cc1 | -4.96% (inactive)
26 | CCCCC(CC)CNC(=O)CCCCn1c(=O)[nH]c2ccsc2c1=O (stereo not given) | -1.68% (inactive)
27 | COc1ccc(N2CCN(CCNS(=O)(=O)c3ccc(Cl)s3)CC2)cc1 | 0.84% (inactive)
28 | Oc1cccc2ccc(/C=C/c3ccc(Br)s3)nc12 | 10.9% (active)

Row | Compound | activation
29 | COc1ccccc1CCNC(=O)C1CCN(c2nc(C)cc(C)n2)CC1 | -2.87% (inactive)
30 | Cc1ccccc1CN1CCNC(=O)C1CC(=O)NCCC1=CCCCC1 (stereo not given) | 5.02% (inactive)
31 | CC1CCCCC1NC(=O)CN1CCC(O)(c2ccc3c(c2)OCO3)CC1 (stereo not given) | 8.42% (active)
32 | CCOc1ncccc1C(=O)OCC(=O)N1c2ccccc2CC1C (stereo not given) | -1.56% (inactive)
33 | CCOC(=O)Cc1cc(=O)[nH]c(/N=C(\N)Nc2ccc(OC)cc2)n1 | -2.87% (inactive)
34 | CC(=O)c1ccc(NC(=O)c2sc3nc4n(c(=O)c3c2C)CCCCC4)cc1 | 9.72% (active)
35 | O=C(O)CN1c2cccc3cccc(c23)S1(=O)=O | -0.74% (inactive)
36 | COc1cccc(C(=O)Nc2cc3c(cc2Br)OCCCO3)c1 | 11% (active)
37 | CCCCNc1ccc(C(=O)Nc2cccc(C)n2)cc1[N+](=O)[O-] | -1.63% (inactive)
38 | CCN(C(=O)[C@@H](C1CC1)[C@@H](O)c1ccc2ccccc2c1)c1ccccc1 | -7.28% (inactive)
39 | COC(=O)[C@H](CCSC)NC(=O)Nc1ccc(OC)cc1 | 0.38% (inactive)
40 | CC(C)(C)c1ccc(CSc2nnc(-c3cccs3)o2)cc1 | -1.53% (inactive)
41 | COc1cccc(NC(=O)CSc2nnc(-c3cccnc3)o2)c1 | -0.51% (inactive)
42 | Cc1cc(NS(=O)(=O)c2ccc(NC(=O)CSc3nnc(-c4ccc(C(C)(C)C)cc4)n3Cc3ccco3)cc2)nc(C)n1 | -2% (inactive)
43 | CCCCCN1CCCCC(NC(=O)C(C)CCC)C1=O (stereo not given) | -0.09% (inactive)
44 | CN1CCc2c(sc3c2c(NCc2ccco2)nc2nnnn23)C1 | 0.32% (inactive)
45 | COCOc1cccc(CN2CCC(C)(Oc3ccc(SC)cc3)C2)c1 (stereo not given) | -2.3% (inactive)
46 | CC[C@H](NC(=O)[C@H](Cc1ccccc1)NC(=O)[C@H]1O[C@@H](n2cnc3c(=O)[nH]c(N)nc32)[C@H](O)[C@@H]1O)c1ccccc1 | -4.41% (inactive)
47 | COCC(C)n1c(SCC(=O)NC2CCCCC2C)nc2ccccc2c1=O (stereo not given) | -2.03% (inactive)
48 | COc1cccc(CNC(=O)[C@H]2CCCN2C(=O)[C@H]2CCCN2C(=O)c2ccc(F)cc2)c1 | -5.59% (inactive)
49 | O=C(OCC(=O)c1cccs1)c1ccc([N+](=O)[O-])o1 | -0.97% (inactive)
50 | O=C(Nc1ccc2sc3ccccc3c(=O)c2c1)c1ccccc1Cl | 5.49% (inactive)
51 | C=CCN1C(=O)[C@@H](CC(=O)NCCCOCCCC)[C@]2(C(=O)OCC)CCCCC/C=C/12 | -1.57% (inactive)
52 | COc1ccc(C)cc1N(C)C(=O)c1coc(=O)c2ccccc12 | -4.4% (inactive)
53 | CC(C)CNC(=O)C1(C)CCCN1C(=O)CSc1ccccc1 (stereo not given) | -1.93% (inactive)
54 | O=C(Nc1cccc(Cl)c1)OC1CC2CC1[C@H]1CCCCN1[C@H]2Cc1ccccc1 (stereo not given in full) | -2.01% (inactive)
55 | COC(=O)c1ccc(NCc2cc(O)ccc2O)cc1 | 8.39% (active)
